Results on 2 molecules are retold here after PubChem BioAssay AID686928 (Broad Institute, 2013).

Results with a measured potency or affinity are listed apart. Activity calls are given as the source filed them. How the calls were made is not given here.

This test can be described thus: HeLa cell cytotoxicity, dose response, cytotoxicity control, 24 h, plate reader, dry powder (AID 686928).

For the molecule `CCn1nnnc1N`, the call was inactive.
Turning to `CCCCCCCCCC(=O)C(O)CC` (configuration not stated), the result was inactive.
